# Assay results as given in the supplement of paper PMC11219838.
# Tested on: Meloidogyne hapla J2
# Test: proportion of mobile M. hapla J2 relative to DMSO control (fraction of DMSO control); higher = more viable, less nematicidal, active = 0.7 or less
# Conditions: 60 µM; 5 days; temperature: 20 °C
# Procedure, shortened: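 About 25 M. hapla J2 were added per 96-well well in distilled water, and compound was pinned to 60 µM final (0.6% v/v DMSO). Sealed plates were shaken at 200 rpm for 5 days at 20 °C, then 2 µL 1 M NaOH was added before microscopic mobility scoring. Mobility was divided by the mean of eight DMSO wells on the same plate, and two biological replicates were averaged.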
row,Compound,proportion of mobile M. hapla J2
1,O=C(Nc1ccc(-c2noc(-c3ccc(F)cc3)n2)cc1)c1ccc(Br)o1,0.972 (inactive)
2,Cc1ccc(-c2nc(-c3ccc(C(F)(F)F)cc3)no2)cc1,0.952 (inactive)
3,Cc1cc(OCc2nc(-c3ccccn3)no2)ccc1Br,0.937 (inactive)
4,CCOC(=O)c1c(NC(=O)CSc2nnc(-c3ccc(Cl)cc3)o2)sc(C)c1C,1.09 (inactive)
5,O=C(CSc1nnc(-c2ccccc2)o1)NC1CC2CCC1C2 (configuration not stated),0.795 (inactive)
6,Fc1ccc(-c2noc(-c3ccc(Br)cc3)n2)cc1,1.04 (inactive)
7,COc1ccccc1-c1nc(-c2ccc(Cl)cc2)no1,0.934 (inactive)
8,CCc1ccc(C(=O)Nc2ccccc2-c2nc(-c3ccncc3)no2)cc1,1 (inactive)
9,COc1ccc(-c2nnc(SCC(=O)Nc3ccc(Cl)c(Br)c3)o2)cc1,0.933 (inactive)
10,Cc1ccccc1OCc1nc(-c2ccc(NC(=O)c3ccc(Br)o3)cc2)no1,0.726 (inactive)
11,O=C(Nc1ccccc1-c1nc(-c2cccnc2)no1)c1ccccc1Cl,0.983 (inactive)
12,COc1ccc(-c2noc(CSc3ccc(C)cc3)n2)cc1,1.03 (inactive)
13,COc1ccccc1NC(=O)CSc1nnc(-c2ccc(Cl)cc2)o1,0.902 (inactive)
14,CCOc1ccc(-c2nc(-c3ccccc3)no2)cc1,0.922 (inactive)
15,FC(F)(F)c1cccc(-c2noc(-c3ccccc3Cl)n2)c1,1.04 (inactive)
16,CC(C)c1ccc(NC(=O)CSc2nnc(-c3ccc(Br)cc3)o2)cc1,1.03 (inactive)
17,Cc1ccc(-c2noc(COc3ccc(Br)cc3)n2)cc1,1 (inactive)
